# From PubChem BioAssay (NCATS)
# Records with an inconclusive call do not appear. Values without a mark were called inactive. Activity calls are given as the source filed them. The call rests on the fitted dose curve; in most records, active means well fitted cell-killing curve with a large enough effect; inconclusive means small, poorly fitted or top-dose-only effect, or effect the other way; inactive means no such curve, though single readings can be large or run the other way.
# Assay: Quantitative High-Throughput drug screen in 47 multiple myeloma cell lines against the NCATS MIPE library collection: KMS21BM_JCRB cell viability assay (AID 1918974)
# Settings: ATP luminescence, 48 h; viability: at 45.8 µM unless noted
# From the text: PI: Beverly A. Mock Ph.D.
# Laboratory of Cancer Biology and Genetics,
# Center for Cancer Research, National Cancer Institute,
# National Institute of Health, Bethesda, Maryland
# Drug resistance and disease progression are common in multiple myeloma (MM) patients, underscoring the need for new therapeutic combinations. […] We hypothesized that effective combinations would reduce MYC expression and enhance p16 activity. […] These preclinical data identify potentially useful drug combinations for evaluation in drug-resistant MM and reveal potential mechanisms of combined drug sensitivity.
# Described herein is the primary MIPE qHTS used to cherrypick compounds. Validated compounds were then further tested for potential synergistic activiy.
# [1] Peat TJ, Gaikwad SM, Dubois W, Gyabaah-Kessie N, Zhang S, Gorjifard S, Phyo Z, Andres M, Hughitt VK, Simpson RM, Miller MA, Girvin AT, Taylor A, Williams D, D'Antonio N, Zhang Y, Rajagopalan A, Flietner E, Wilson K, Zhang X, Shinn P, Klumpp-Thomas C, McKnight C, Itkin Z, Chen L, Kazandijian D, Zhang J, Michalowski AM, Simmons JK, Keats J, Thomas CJ, Mock BA. Drug combinations identified by high-throughput screening promote cell cycle transition and upregulate Smad pathways in myeloma. Cancer Lett. 2023 Aug 1;568:216284. doi: 10.1016/j.canlet.2023.216284. Epub 2023 Jun 24. PMID: 37356470; PMCID: PMC10408729.
# SEQUENCE No. (e.g., 1, 2, 3, etc.); […] (e.g., Cells, Incubation, Reagent, etc.); VALUE and DESCRIPTION.
# 1; Cells; 5 uL; white, solid bottom 1536-well Greiner assay plate.
# 2; Compounds; 23 nL; Kalypsis pin tool (Wako USA) equipped with a 1536-well pin head to transfer to the assay plates.
# 3; Incubation; 48 hours; 37C incubation.
# 4; Reagent;5uL; CellTiter Glo (Promega).
# 5; Detector; 425V; Luminescence; Viewlux PerkinElmer.
# NOTES (numbers refer to Sequence numbers above)
# 1. The cell-based screening methods employed in this study were like those previously published. Briefly, the corresponding myeloma cell lines were screened in 1,536-well plates with 500 cells, 5-uL per well for inhibition of cell viability (assessed by measuring ATP levels with CellTiterGlo).
# 2. NCATS MIPE 4.0 library of approved and investigational drugs were added using the Kalypsis pin tool. Wells treated with DMSO only for 100% viability and media only wells for 0% viability were used as controls.
# 3. The assay plates were covered and incubated for 48 hours in a 37C, 5% CO2 incubator with controlled humidity.
# 4. After 48 hours, CellTilter-GloTM luminescent substrate mix (Promega) reagent was added to the assay plate and plates we incubated for 5 min at room temperature.
# 5. Signal was measured as median relative luminescence units on a ViewLux (PerkinElmer) multiplate reader.
# [1] Heske CM, Davis MI, Baumgart JT, Wilson K, Gormally MV, Chen L, Zhang X, Ceribelli M, Duveau DY, Guha R, Ferrer M, Arnaldez FI, Ji J, Tran HL, Zhang Y, Mendoza A, Helman LJ, Thomas CJ. Matrix Screen Identifies Synergistic Combination of PARP Inhibitors and Nicotinamide Phosphoribosyltransferase (NAMPT) Inhibitors in Ewing Sarcoma. Clin Cancer Res. 2017 Dec 1;23(23):7301-7311. doi: 10.1158/1078-0432.CCR-17-1121. Epub 2017 Sep 12. PMID: 28899971; PMCID: PMC6636827.
# Potency means the concentration at half of the fitted maximal effect.
SMILES,viability,Potency
O=C(c1ccccc1)c1ccc2n1CCC2C(=O)O (configuration not stated),193%,
O=C(O)c1cccc(-c2noc(-c3ccccc3F)n2)c1,121% (active),
Nc1nc(Cl)nc2c1ncn2[C@H]1C[C@H](O)[C@@H](CO)O1,,0.0935 µM (active)
Cc1nc(Nc2ncc(C(=O)Nc3c(C)cccc3Cl)s2)cc(N2CCN(CCO)CC2)n1,,0.209 µM (active)
c1cnc2cc3c(cc2n1)C1CNCC3C1,129%,
CC(C)Oc1ccc2c(=O)c(-c3ccccc3)coc2c1,387% (active),
CCC1=C(C)CN(C(=O)NCCc2ccc(S(=O)(=O)NC(=O)NC3CCC(C)CC3)cc2)C1=O (configuration not stated),134%,
CCOC(=O)C1=C(O)C(=O)N(Cc2ccccc2)C1,156%,
O=c1cc(N2CCOCC2)oc2c(-c3ccccc3)cccc12,375%,
Cc1cc(=O)c2c(O)c3c(O)cc(=O)c4c3c3c(cc(O)c1c23)C(C)(C)C=4O,,4.18 µM (active)
Nc1nc(OCc2ccccc2)c2[nH]cnc2n1,,4.69 µM (active)
CN(C)c1ccc2nc3ccc(=[N+](C)C)cc-3sc2c1,,1.48 µM (active)
Clc1ccc(C(Cn2ccnc2)OCc2ccc(Sc3ccccc3)cc2)c(Cl)c1 (configuration not stated),,26.4 µM (active)
Nc1ccc(S(N)(=O)=O)cc1,191%,
O=C(OC1C[C@H]2CC[C@@H](C1)[N+]21CCCC1)C(O)(c1ccccc1)c1ccccc1 (some centres not stated),119%,
CCN(CCO)CCCC(C)Nc1ccnc2cc(Cl)ccc12 (configuration not stated),144%,
Cn1c(NCCN(CCO)CCCc2ccc([N+](=O)[O-])cc2)cc(=O)n(C)c1=O,,10.5 µM (active)
Clc1ccc(C(Cn2ccnc2)OCc2c(Cl)cccc2Cl)c(Cl)c1 (configuration not stated),,20.9 µM (active)
COc1cc(OC)c(C(=O)CCCN2CCCC2)c(OC)c1,,18.7 µM (active)
CC(C)(S)[C@@H](N)C(=O)O,144%,
C[Se]CCC(N)C(=O)O (configuration not stated),325% [at 92.2 µM] (active),
COc1cc2c(cc1OC)C1CC(=O)C(CC(C)C)CN1CC2 (configuration not stated),,20.9 µM (active)
